Values joined by “and” are separate entries in the source; they are usually repeats but may differ in a detail not shown here. Identical values can stand only once. Active and inactive are the calls of the source. Rule for the calls: active = hit-call score of the fitted dose curve at least 0.9, where 1 is the maximum; inactive = score below 0.9.
How the values were obtained:
[1] = BSK_4H_Eotaxin3: BioMAP Diversity Plus: 4H Assay for Eotaxin 3 Biomarker Activity (AID 2283000); details: primary human endothelial cells (HUVEC); actives raise or lower the signal
How it was run: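 Chemicals were added to human umbilical vein endothelium cultures, and Eotaxin-3 was quantified by ELISA at 24 h. Values were derived by bidirectional fitting with DMSO serving as negative control and activity baseline.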

[2] = read-out: Interleukin-1 alpha (IL1a), IL1A (gene 3552); assay: BSK_BE3C_IL1a: BioMAP Diversity Plus: BE3C Assay for Interleukin-1 alpha (IL1a) Biomarker Activity (AID 2283016); details: primary human bronchial epithelial cells; actives raise or lower the signal
How it was run: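 Measured in human lung primary bronchial epithelial cells: IL-1a by ELISA at 24 h after dosing, with bidirectional fitting against DMSO.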

[3] = read-out: Monocyte Chemoattractant Protein-1 (MCP1), CCL2 (gene 6347); assay: BSK_3C_MCP1: BioMAP Diversity Plus: 3C Assay for Monocyte Chemoattractant Protein-1 (MCP1) Biomarker Activity (AID 2283017); details: primary human endothelial cells (HUVEC); actives raise or lower the signal
How it was run: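 ELISA read-out of MCP-1 from human umbilical vein endothelial cell cultures harvested 24 h post-dosing. Gain or loss of signal was fitted relative to DMSO.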

[4] = read-out: Monocyte Chemoattractant Protein-1 (MCP1), CCL2 (gene 6347); assay: BSK_4H_MCP1: BioMAP Diversity Plus: 4H Assay for Monocyte Chemoattractant Protein-1 (MCP1) Biomarker Activity (AID 2283018); details: primary human endothelial cells (HUVEC); actives raise or lower the signal
How it was run: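 Primary human umbilical vein endothelium is exposed to chemical for 24 h before MCP-1 is assayed by ELISA. Concentration-response fitted bidirectionally relative to DMSO.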

[5] = read-out: Monokine induced gamma interferon (MIG), CXCL9 (gene 4283); assay: BSK_3C_MIG: BioMAP Diversity Plus: 3C Assay for Monokine induced gamma interferon (MIG) Biomarker Activity (AID 2283021); details: primary human endothelial cells (HUVEC); actives raise or lower the signal;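 for AC50: MIG protein level measured by immunoassay in the treated endothelial cultures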
How it was run: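 ELISA-measured MIG in dosed HUVEC 3C cultures at 24 h, analysed by bidirectional fitting with DMSO defining baseline activity.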

[6] = BSK_3C_SRB: Viability Assessment in the BioMAP Diversity Plus: 3C Assay (AID 2283023); details: primary human endothelial cells (HUVEC);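 note: fitted both ways against DMSO so a hit may be signal rise or drop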
How it was run: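 Absorbance at 560 nm of sulforhodamine B-stained (0.1%) total protein served as a cytotoxicity readout in human umbilical vein endothelial cells, 24 h after chemical treatment. Signal was fitted bidirectionally relative to DMSO.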

[7] = BSK_4H_SRB: Viability Assessment in the BioMAP Diversity Plus: 4H Assay (AID 2283027); details: primary human endothelial cells (HUVEC);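 note: cells exposed to compound for 24 h before staining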;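 for AC50: curves fitted both ways versus DMSO so AC50 may be loss or gain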
How it was run: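 Cytotoxicity readout: sulforhodamine B (0.1%) staining of total protein after 10% TCA fixation, measured at 560 nm in human umbilical vein endothelium at 24 h. DMSO set the baseline; fitting was bidirectional.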

[8] = read-out: Monokine induced gamma interferon (MIG), CXCL9 (gene 4283); assay: BSK_BE3C_MIG: BioMAP Diversity Plus: BE3C Assay for Monokine induced gamma interferon (MIG) Biomarker Activity (AID 2283035); details: primary human bronchial epithelial cells; actives raise or lower the signal;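 for outcome: MIG protein measured by ELISA in BE3C cultures after 24 h of dosing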
How it was run: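 hu bronchial epithelial 1° cells, 24 h cpd; MIG by ELISA; bidirectional fit, DMSO = baseline.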

[9] = read-out: Plasminogen activator inhibitor-1 (PAI1), SERPINE1 (gene 5054); assay: BSK_BE3C_PAI1: BioMAP Diversity Plus: BE3C Assay for Plasminogen activator inhibitor-1 (PAI1) Biomarker Activity (AID 2283037); details: primary human bronchial epithelial cells; actives raise or lower the signal
How it was run: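 In this multiplexed primary-cell system, bronchial epithelial cells receive test chemical and are sampled at 24 h. PAI-1 is read by ELISA, with DMSO serving as negative control for bidirectional fitting.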

[10] = read-out: Urokinase-type plasminogen activator receptor (uPAR), PLAUR (gene 5329); assay: BSK_BE3C_uPAR: BioMAP Diversity Plus: BE3C Assay for Urokinase-type plasminogen activator receptor (uPAR) Biomarker Activity (AID 2283039); details: primary human bronchial epithelial cells; actives raise or lower the signal;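 for outcome: uPAR protein level measured by ELISA on the cells; cells exposed to compound for one day before measurement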
How it was run: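 Chemically treated human bronchial epithelial cells (lung primary) are assayed for uPAR by ELISA after 24 h, with data fitted in both directions using DMSO as negative control.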

[11] = read-out: Tissue plasminogen activator (tPA), PLAT (gene 5327); assay: BSK_BE3C_tPA: BioMAP Diversity Plus: BE3C Assay for Tissue plasminogen activator (tPA) Biomarker Activity (AID 2283041); details: primary human bronchial epithelial cells; actives raise or lower the signal;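 for outcome: tPA level quantified by ELISA one day after compound addition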
How it was run: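 Using human lung primary bronchial epithelial cells, tPA was measured by ELISA 24 h after dosing; data fitted relative to DMSO.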

[12] = read-out: Interleukin-8 (IL8), CXCL8 (gene 3576); assay: BSK_CASM3C_IL8: BioMAP Diversity Plus: CASM3C Assay for Interleukin-8 (IL8) Biomarker Activity (AID 2283042); details: primary human coronary artery smooth muscle cells; actives raise or lower the signal;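 note: IL-8 protein level quantified by ELISA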
[13] = read-out: Human Leukocyte Antigen - DR isotype (HLADR), HLA-DRA (gene 3122); assay: BSK_CASM3C_HLADR: BioMAP Diversity Plus: CASM3C Assay for Human Leukocyte Antigen - DR isotype (HLADR) Biomarker Activity (AID 2283043); details: primary human coronary artery smooth muscle cells; actives raise or lower the signal;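 note: cell-surface HLA-DR protein level quantified by ELISA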
[14] = read-out: Macrophage colony-stimulating factor (MCSF), CSF1 (gene 1435); assay: BSK_CASM3C_MCSF: BioMAP Diversity Plus: CASM3C Assay for Macrophage colony-stimulating factor (MCSF) Biomarker Activity (AID 2283044); details: primary human coronary artery smooth muscle cells; actives raise or lower the signal;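 note: M-CSF protein amount quantified by ELISA after 24 h exposure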
[15] = read-out: Low-density lipoprotein receptor (LDLR), LDLR (gene 3949); assay: BSK_CASM3C_LDLR: BioMAP Diversity Plus: CASM3C Assay for Low-density lipoprotein receptor (LDLR) Biomarker Activity (AID 2283045); details: primary human coronary artery smooth muscle cells; actives raise or lower the signal;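 note: LDLR protein level on the cell surface quantified by ELISA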
[16] = read-out: Monocyte Chemoattractant Protein-1 (MCP1), CCL2 (gene 6347); assay: BSK_CASM3C_MCP1: BioMAP Diversity Plus: CASM3C Assay for Monocyte Chemoattractant Protein-1 (MCP1) Biomarker Activity (AID 2283046); details: primary human coronary artery smooth muscle cells; actives raise or lower the signal;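 note: MCP-1 level quantified by ELISA 24 h after dosing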
[17] = BSK_CASM3C_Proliferation: Cell Proliferation Assessment in the BioMAP Diversity Plus: CASM3C Assay (AID 2283047); details: primary human coronary artery smooth muscle cells;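 note: sub-confluent cells exposed 48 h before staining; fitted both ways against DMSO so gain or loss of cell number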
[18] = BSK_CASM3C_SRB: Viability Assessment in the BioMAP Diversity Plus: CASM3C Assay (AID 2283050); details: primary human coronary artery smooth muscle cells;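 note: total protein by SRB staining as cytotoxicity measure in parallel cultures; cells exposed to compound for 24 h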
[19] = read-out: Interleukin-8 (IL8), CXCL8 (gene 3576); assay: BSK_hDFCGF_IL8: BioMAP Diversity Plus: hDFCGF Assay for Interleukin-8 (IL8) Biomarker Activity (AID 2283058); details: primary human foreskin fibroblasts; actives raise or lower the signal
How it was run: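 Cells used are human skin primary fibroblasts. Chemical is added, cultures run 24 h, then IL-8 is quantified by ELISA, and gain or loss versus DMSO control is fitted in both directions.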

[20] = BSK_hDFCGF_Proliferation: Cell Proliferation Assessment in the BioMAP Diversity Plus: hDFCGF Assay (AID 2283059); details: primary human foreskin fibroblasts;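 note: curves fitted for both rise and fall of signal versus DMSO baseline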
How it was run: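 Steps: dose primary human dermal fibroblasts (foreskin); […] fix in 10% TCA; stain with 0.1% SRB; read 560 nm; fit gain or loss of signal against DMSO.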

Compound: COc1ccccc1Oc1c(NS(=O)(=O)c2ccc(C(C)(C)C)cc2)nc(-c2ncccn2)nc1OCCO
- AC50 [1]: 7.97 µM (active) and 11.3 µM (active)
- outcome [2]: inactive
- outcome [3]: inactive
- outcome [4]: inactive
- outcome [5]: inactive
- outcome [6]: inactive
- outcome [7]: inactive
- outcome [8]: inactive
- outcome [9]: inactive
- outcome [10]: inactive
- outcome [11]: inactive
- outcome [12]: inactive
- outcome [13]: inactive
- AC50 [14]: 4.05 µM (active) and 5.31 µM (active)
- outcome [15]: inactive
- outcome [16]: inactive
- outcome [17]: inactive
- outcome [18]: inactive
- outcome [19]: inactive
- AC50 [20]: 20 µM (active) and 15.3 µM (active)

Compound: OC(C(F)(F)F)(C(F)(F)F)C(O)(C(F)(F)F)C(F)(F)F
- AC50 [1]: 22.3 µM (active) and 27.4 µM (active)
- AC50 [2]: 31.6 µM (active) and 31.3 µM (active)
- AC50 [3]: 49.9 µM (active) and 50.5 µM (active)
- AC50 [4]: 21.5 µM (active) and 10.1 µM (active)
- AC50 [5]: 43.7 µM (active) and 50.9 µM (active)
- AC50 [6]: 30 µM (active) and 27.7 µM (active)
- AC50 [7]: 27.5 µM (active) and 26 µM (active)
- AC50 [8]: 54.8 µM (active) and 54.6 µM (active)
- AC50 [9]: 13.9 µM (active) and 12.5 µM (active)
- AC50 [10]: 14.4 µM (active) and 13.8 µM (active)
- AC50 [11]: 17 µM (active) and 16 µM (active)
- outcome [12]: inactive
- AC50 [13]: 18.7 µM (active) and 7.57 µM (active)
- AC50 [14]: 49 µM (active) and 50.5 µM (active)
- outcome [15]: inactive
- outcome [16]: inactive
- AC50 [17]: 27.7 µM (active) and 28.9 µM (active)
- AC50 [18]: 30 µM (active) and 26.9 µM (active)
- outcome [19]: inactive
- AC50 [20]: 15.5 µM (active) and 16.8 µM (active)

— PubChem BioAssay (EPA / NIEHS)
